Compound activity from PubChem.
PKA-R2B activ: activators of human PKA-R2B complex. P22694+P31323. activation, % at 11.4 µM. AID 504700. 340,000 tested, 0.079% active. PKA-R2B holoenzyme dissociation, Cy5-IP20 fluorescence polarization; R2B truncated from residue 108, S112A mutant; 0% DMSO only, 100% 113 µM cGMP;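 active = activation above a cutoff set at the mean over all compounds plus 3 SD, cut at about 18% in these data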;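 also: higher means more holoenzyme dissociation and a rise in polarization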
Target sequence (P31323 whole entry, looked up, other chains not shown, the tested form may be a part): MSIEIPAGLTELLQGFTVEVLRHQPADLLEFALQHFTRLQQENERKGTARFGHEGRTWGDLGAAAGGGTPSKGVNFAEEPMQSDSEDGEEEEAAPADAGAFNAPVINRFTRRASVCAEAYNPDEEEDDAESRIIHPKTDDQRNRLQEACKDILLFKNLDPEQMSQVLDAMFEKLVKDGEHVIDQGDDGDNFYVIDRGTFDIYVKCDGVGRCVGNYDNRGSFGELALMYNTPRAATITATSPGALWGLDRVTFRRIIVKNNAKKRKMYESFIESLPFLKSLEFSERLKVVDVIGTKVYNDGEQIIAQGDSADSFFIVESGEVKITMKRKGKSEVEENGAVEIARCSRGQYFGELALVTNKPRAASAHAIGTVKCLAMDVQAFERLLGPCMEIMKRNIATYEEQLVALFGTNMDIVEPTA
ATG4B inh: ATG4B (human) cysteine protease inhibition | ATG4B cleavage of LC3-PLA2, NBD-HPC fluorescence, 1 h | inhibition, % at 8.33 µM | 340,000 tested, 0.51% active | AID 504462; in the data active = inhibition above about 40%
PKA-R1A act: PKA-R1A complex activation. PKA-R1A dissociation, Cy5-IP20 fluorescence polarization; scaled: DMSO 0%, 113 µM cGMP 100%. activation, % at 11.4 µM. 340,000 tested, 0.083% active;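 active = percent activation above the mean of all tested compounds plus 3 SD, cut at about 19% in these data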;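 also: higher means more PKAc released from R1A so a rise in polarization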
NRP1-CendR mod: NRP-1/CendR interaction modulation; O14786; FAM-RPARPAR peptide binding to NRP-1, fluorescence polarization; inhibition, % at 25 µM; 360,000 tested, 0.85% active; AID 602438;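 active = inhibition or corrected inhibition above about 18%, plus a signal ratio from 0.5 to 1.5, limit read from the data, passing the limit was not always enough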
VLA-4 inh: inhibition in a human VLA-4 binding assay | inhibition, % (about 7 µM as worked out from the volumes in the protocol) | P13612 | 330,000 tested, 0.2% active | VLA-4 expressing cells, ligand binding flow cytometry; in the data active = inhibition above about 50%
* = called active by the depositor; · = not tested or not shown. Sampled rows, rich in hits. Any-hit rate of the full collection: about 1.6%.

SMILES | PKA-R2B activ | ATG4B inh | PKA-R1A act | NRP1-CendR mod | VLA-4 inh
COc1ccc(Cl)cc1S(=O)(=O)N(C)CC(=O)NCc1ccccn1 | 1.5 | -1.6 | -7.5 | 11.0 | 6.6
Cn1c(COc2ccccc2)nnc1SCCSc1nnc(COc2ccccc2)n1C | 2.6 | 0.7 | -1.3 | -5.9 | 0.8
C#Cc1ccc(NC(=O)C2(C)CCN2C(=O)CC(c2ccccc2)c2ccccc2)cc1 (stereo not drawn) | · | · | · | -13.1 | ·
NC(=O)CCC(C(=O)O)N1C(=O)C2C3CCC(C3)C2C1=O (stereo not drawn) | -0.6 | · | -7.3 | 2.4 | ·
CCC1=C(OC(=O)N(CC)CC)N2C(=O)OC(=NCC(=O)OC)[C@]2(C)[C@H]2C1=CC[C@H]1C(=O)N(CC(=O)OC)C(=O)[C@H]12 | -8.0 | -2.2 | -10.0 | 24.1* | 9.8
O=C(CNCC1CCCO1)Nc1ccccc1N1CCOCC1 (stereo not drawn) | 2.4 | -7.7 | 7.6 | -2.7 | -5.3
CN(Cc1ccccc1)C(=O)CCCn1c(=O)c2cccn2c2cccnc21 | -7.4 | -2.3 | -1.7 | 16.1 | 18.1
COc1ccc(CC(=O)OCC(=O)NC2CC2)cc1 | -0.3 | 1.8 | -7.1 | 23.7* | 8.7
O=C(NCC1CCCCC1)c1ccc(F)c(S(=O)(=O)N2CCOCC2)c1 | -11.7 | 0.9 | -3.1 | 20.9* | -7.7
c1ccc(C2CC(c3ccccc3)n3c(nc4ccccc43)N2)cc1 (stereo not drawn) | -4.7 | -4.3 | -1.5 | 24.3* | 10.7
O=C(Nc1cccc([N+](=O)[O-])c1)C1COc2ccccc2O1 (stereo not drawn) | -4.0 | 3.6 | -1.8 | 0.5 | 8.1
CC(=O)Oc1cc2c(c3ccccc13)CCC2=O | 9.0 | -17.2 | -0.8 | 30.9* | ·
Oc1ccc(-c2nccc(-c3ccc(Cl)cc3Cl)n2)cc1 | -7.9 | -4.1 | -7.8 | 40.2* | -0.3
Cc1cc(NC(=O)Nc2cc(Cl)ccc2C)no1 | -2.4 | -8.4 | -2.5 | 19.5* | 9.4
Cc1nc(C)c(N)c(=O)[nH]1 | -3.2 | -3.7 | 6.2 | 23.9* | 4.6
COc1cc2ccc(CC(N)=O)cc2cc1OC | 7.1 | · | -4.9 | 37.0* | ·
Cc1ccsc1CN(C(=O)c1ccccc1)C1CCS(=O)(=O)C1 (stereo not drawn) | 0.6 | -3.8 | 0.9 | 21.8* | 3.6
O=C(Nc1ccc(Oc2ccccc2)nc1)C1CCN(Cc2cccc(F)c2)CC1 | -1.8 | 10.1 | -1.2 | 27.3* | 4.6
Cc1ccc(CN2CCS(=O)(=O)CC2)cc1 | -3.9 | -0.6 | 9.6 | 27.3* | -0.9
NC(=O)c1ccc(N2CCNC(=O)C2)c([N+](=O)[O-])c1 | 2.5 | -5.9 | -4.6 | -5.8 | -6.4
O=C(NC1CCCCC1)C(c1ccc(-c2ccccc2)cc1)n1c(=O)c(-c2ccco2)nc2ccccc21 (stereo not drawn) | · | · | · | -72.9 | ·
O=C(O)c1cc2nc(-c3cccs3)cc(C(F)(F)F)n2n1 | -10.5 | 3.0 | -1.4 | 29.4* | 2.0
COCCCNC(=S)N1CCN(Cc2ccc3c(c2)OCO3)CC1 | -4.7 | -8.2 | -4.0 | 21.1* | 10.5
O=C1C=CC(=O)c2c(O)c(CO)c(CO)c(O)c21 | 7.4 | 31.9 | 16.6 | 59.3* | ·
N#CCCN1CCN(CCC#N)CC1 | -0.3 | -4.3 | -5.8 | -8.8 | 24.6
SMILES | PKA-R2B activ | ATG4B inh | PKA-R1A act | NRP1-CendR mod | VLA-4 inh
O=C(CC1C(=O)NCCN1Cc1cccc(F)c1)NCCCOc1cccnc1 (stereo not drawn) | -0.9 | 3.1 | -3.8 | 3.7 | 7.7
CCC1=C(OC(=O)N(CC)CC)N2C(=O)OC(=NCCOC)[C@]2(Cc2ccccc2)[C@H]2C1=CC[C@H]1C(=O)N(C)C(=O)[C@H]12 | -15.1 | 0.5 | -1.6 | 24.2* | 10.5
O=C(Nc1ccc(F)cc1F)c1ccccc1-c1ccccc1 | -12.8 | 8.0 | -15.6 | 30.8* | -2.8
O=C(NC(c1ccccc1)c1ccc2ccccc2n1)C1CCN(Cc2ccc(Oc3ccccc3)cc2)CC1 (stereo not drawn) | · | · | · | 20.0* | ·
Cc1nn(Cc2c(F)c(F)c(F)c(F)c2F)c(C)c1NC(=O)c1ccc(COc2ccccc2Cl)cc1 | 1.9 | 7.7 | -3.4 | -2.0 | ·
S=C(NCC1CCCO1)Nc1ccccc1 (stereo not drawn) | -6.5 | -3.5 | 12.4 | 20.7* | 11.4
CCN(CC)CC#Cc1ccc(C)cc1 | 5.4 | -6.4 | 3.9 | 9.5 | -7.7
CC(C)CC(NS(=O)(=O)c1ccccc1)C(=O)O (stereo not drawn) | -10.2 | 2.5 | -6.6 | 14.4 | 5.2
CC(=O)c1cccc(NC(=O)c2ccc(OCc3c(C)noc3C)cc2)c1 | -9.2 | -8.0 | 1.7 | 2.6 | 9.4
CCOC(=O)c1[nH]c(C)c(C(=O)NCC2CCCO2)c1C (stereo not drawn) | -10.1 | 0.1 | 0.4 | 22.3* | 8.7
FC(F)(F)C1CC(c2cccs2)Nc2ncnn21 (stereo not drawn) | -1.3 | 0.3 | -4.7 | 29.9* | 14.0
CC1=C(C(=O)N(C)C)C(c2ccc(N3CCOCC3)cc2)NC(=O)N1 (stereo not drawn) | -3.6 | -1.4 | -9.8 | -4.6 | -7.4
OCc1ccccc1OCCCOc1cccc2cccnc12 | -6.2 | -2.2 | -8.7 | 32.7* | 10.8
CCCCC[C@@H]1C=C(C(=O)O)[C@H](c2ccc(C)cc2)N1S(=O)(=O)c1ccc(C)cc1 | -4.8 | -3.6 | 1.8 | -3.4 | -8.9
CCOC(=O)c1c(CC(C)C)csc1NC=O | -6.5 | 5.3 | 3.1 | 30.4* | 11.0
Cn1c(=O)oc2cc(S(=O)(=O)Nc3ccccc3O)ccc21 | 3.3 | -1.9 | 5.4 | 34.9* | -2.8
Cc1ccc2nc(SCCC#N)nc(C)c2c1 | -0.4 | 5.2 | 1.1 | -6.0 | 1.4
CN(C)/C=C1\NC(=S)N(c2ccccc2)C1=O | -7.2 | -5.2 | 5.7 | 24.7* | 2.8
COc1cccc(C(C)(O)c2nc(-c3ccc(N(C)C)cc3)cs2)c1 (stereo not drawn) | · | · | · | 5.6 | ·
Nc1cc(C(F)(F)F)ccc1NCCc1ccccn1 | -4.3 | -12.4 | -5.0 | -0.5 | 24.3
Cc1ccc(NC(=O)CSc2ccccc2)cc1S(=O)(=O)N1CCCCC1 | -0.6 | -1.3 | 3.2 | 4.9 | 5.2
O=C(NCCc1ccc(F)cc1)c1ccc([N+](=O)[O-])cc1 | -0.7 | -3.2 | 6.3 | 11.0 | 5.1
Cc1ccc(C(=O)Nn2cnnc2)cc1[N+](=O)[O-] | 10.7 | -2.4 | -1.2 | 26.1* | 15.2
Cc1c(OCC(=O)NCc2cccnc2)ccc2c3c(c(=O)oc12)CCCC3 | -5.1 | 0.4 | 1.3 | 6.2 | 11.3
NNc1ccc([N+](=O)[O-])c2[nH][nH]c(=O)c12 | -0.8 | · | 5.8 | 29.4* | ·
Cc1ccc(OCc2cc(C(=O)N3CCCCCCC3)no2)cc1C | 4.8 | 5.5 | -0.2 | 12.5 | -10.5
